The results in this text go back to article PMC7862700, “An all-to-all approach to the identification of sequence-specific readers for epigenetic DNA modifications on cytosine”.

Common to all, as to assay: DAPPL (digital affinity profiling via proximity ligation, sequencing); 10 mM Tris-HCl pH 7.5, 50 mM NaCl, 1 mM DTT, 4% glycerol, room temperature, 30 min; GST-TFs on glutathione beads, 16-mer random dsDNA library, 0.1% formaldehyde crosslink after washing; high values mean tight binding
Conditions in all cases: protein: recombinant; tags: N-terminal GST; dsDNA, one strand shown

The target in one experiment is T1, ERF (Homo sapiens, UniProt P50548 1-548).
T1 sequence: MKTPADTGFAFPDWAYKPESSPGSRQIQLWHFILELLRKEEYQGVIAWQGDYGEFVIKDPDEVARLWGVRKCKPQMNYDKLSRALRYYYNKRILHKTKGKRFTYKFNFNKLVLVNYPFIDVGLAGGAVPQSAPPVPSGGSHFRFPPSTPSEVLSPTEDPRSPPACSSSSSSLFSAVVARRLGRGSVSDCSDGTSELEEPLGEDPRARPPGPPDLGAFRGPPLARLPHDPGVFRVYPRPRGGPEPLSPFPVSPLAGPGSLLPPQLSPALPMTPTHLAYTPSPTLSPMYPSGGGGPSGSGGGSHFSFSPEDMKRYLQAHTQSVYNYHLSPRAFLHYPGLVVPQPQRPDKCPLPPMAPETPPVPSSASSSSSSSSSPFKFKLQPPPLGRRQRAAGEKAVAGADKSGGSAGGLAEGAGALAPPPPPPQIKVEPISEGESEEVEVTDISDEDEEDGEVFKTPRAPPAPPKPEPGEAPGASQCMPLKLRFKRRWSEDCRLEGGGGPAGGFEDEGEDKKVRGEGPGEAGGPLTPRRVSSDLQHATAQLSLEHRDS
The gist of the method: (§1)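 Yeast served to express human transcription factors as GST fusions, which were then captured on glutathione beads and labelled with DNA barcodes. Pooled with a tag-only sample, they were incubated with 200 nmole of a 16-mer random double-stranded DNA library for 30 min at room temperature in Tris/NaCl/DTT/glycerol buffer, washed, crosslinked with 0.1% formaldehyde, ligated by proximity, amplified by PCR and sequenced. Dividing each hexamer's read frequency for a factor by its frequency for the tag-only sample gives the binding signal.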

The next experiment has as its target T2, ETV3L (Homo sapiens, UniProt Q6ZN32 1-361).
T2 sequence: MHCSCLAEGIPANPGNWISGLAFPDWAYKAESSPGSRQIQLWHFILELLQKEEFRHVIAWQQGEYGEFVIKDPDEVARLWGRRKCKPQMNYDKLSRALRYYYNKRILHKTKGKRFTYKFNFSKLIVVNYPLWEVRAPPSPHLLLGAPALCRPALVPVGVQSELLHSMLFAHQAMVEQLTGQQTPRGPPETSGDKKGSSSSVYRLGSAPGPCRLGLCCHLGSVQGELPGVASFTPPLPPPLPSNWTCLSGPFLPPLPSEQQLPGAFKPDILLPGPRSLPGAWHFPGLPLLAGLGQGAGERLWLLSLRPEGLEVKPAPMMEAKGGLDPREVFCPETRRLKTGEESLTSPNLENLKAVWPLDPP
The gist of the method:
as §1

The target of a further experiment is T3, ETS2 (Homo sapiens, UniProt P15036 1-469).
T3 sequence: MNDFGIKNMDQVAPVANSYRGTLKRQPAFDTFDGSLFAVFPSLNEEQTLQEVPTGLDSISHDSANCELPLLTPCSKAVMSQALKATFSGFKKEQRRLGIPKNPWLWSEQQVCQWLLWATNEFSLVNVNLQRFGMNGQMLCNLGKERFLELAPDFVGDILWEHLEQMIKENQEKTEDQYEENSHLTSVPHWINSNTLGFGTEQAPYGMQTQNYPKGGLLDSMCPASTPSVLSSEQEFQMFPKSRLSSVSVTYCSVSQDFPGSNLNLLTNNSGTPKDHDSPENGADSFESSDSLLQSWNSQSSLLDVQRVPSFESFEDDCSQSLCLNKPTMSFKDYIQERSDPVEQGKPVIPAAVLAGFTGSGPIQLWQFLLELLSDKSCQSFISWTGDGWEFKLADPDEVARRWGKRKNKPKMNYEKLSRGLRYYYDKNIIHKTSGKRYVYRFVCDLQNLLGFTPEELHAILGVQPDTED
The gist of the method: as §1

In the next experiment the target is T4, SPDEF (Homo sapiens, UniProt O95238 1-335).
T4 sequence: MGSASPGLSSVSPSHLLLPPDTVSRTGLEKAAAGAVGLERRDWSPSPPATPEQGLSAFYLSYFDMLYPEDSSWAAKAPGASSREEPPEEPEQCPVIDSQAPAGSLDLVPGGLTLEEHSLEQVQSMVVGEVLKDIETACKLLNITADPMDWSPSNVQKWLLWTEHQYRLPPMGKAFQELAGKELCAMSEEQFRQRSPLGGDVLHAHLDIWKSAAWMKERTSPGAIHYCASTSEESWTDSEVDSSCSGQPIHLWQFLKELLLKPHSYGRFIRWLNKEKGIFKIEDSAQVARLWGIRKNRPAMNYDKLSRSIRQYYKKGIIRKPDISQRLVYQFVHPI
Put shortly:
as §1

The target in the next experiment is T5, ETV7 (Homo sapiens, UniProt Q9Y603 1-341).
T5 sequence: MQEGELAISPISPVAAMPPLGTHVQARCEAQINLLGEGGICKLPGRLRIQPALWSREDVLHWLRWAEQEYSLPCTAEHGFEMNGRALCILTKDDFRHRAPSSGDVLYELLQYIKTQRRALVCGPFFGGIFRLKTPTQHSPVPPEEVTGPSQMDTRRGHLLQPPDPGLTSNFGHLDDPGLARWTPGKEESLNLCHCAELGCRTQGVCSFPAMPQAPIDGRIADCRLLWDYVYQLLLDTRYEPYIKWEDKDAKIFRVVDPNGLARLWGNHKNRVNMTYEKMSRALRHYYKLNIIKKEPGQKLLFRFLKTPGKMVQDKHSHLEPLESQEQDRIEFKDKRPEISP
Put shortly: as §1

Another experiment deals with T6, ELF5 (Homo sapiens, UniProt Q9UKW6-2 1-255).
T6 sequence: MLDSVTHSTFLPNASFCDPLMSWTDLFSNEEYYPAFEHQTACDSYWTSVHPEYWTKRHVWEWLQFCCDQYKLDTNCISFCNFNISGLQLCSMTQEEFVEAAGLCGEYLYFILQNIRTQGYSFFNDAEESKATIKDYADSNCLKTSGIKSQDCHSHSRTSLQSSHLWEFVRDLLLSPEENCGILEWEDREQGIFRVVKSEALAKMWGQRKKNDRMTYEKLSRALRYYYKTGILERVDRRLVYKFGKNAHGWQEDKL
The gist of the method:
as §1

Another experiment concerns the target T7, ETV3 (Homo sapiens, UniProt P41162-2 1-143).
T7 sequence: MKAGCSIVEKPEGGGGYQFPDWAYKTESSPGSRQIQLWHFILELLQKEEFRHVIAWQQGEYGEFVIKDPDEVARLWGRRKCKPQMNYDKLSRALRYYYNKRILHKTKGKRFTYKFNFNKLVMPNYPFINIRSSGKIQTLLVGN
Put shortly: as §1

In a further experiment the target is ETV6 (Homo sapiens, UniProt P41212 1-452). The gist of the method: as §1
Chain of ETV6 (P41212 whole entry): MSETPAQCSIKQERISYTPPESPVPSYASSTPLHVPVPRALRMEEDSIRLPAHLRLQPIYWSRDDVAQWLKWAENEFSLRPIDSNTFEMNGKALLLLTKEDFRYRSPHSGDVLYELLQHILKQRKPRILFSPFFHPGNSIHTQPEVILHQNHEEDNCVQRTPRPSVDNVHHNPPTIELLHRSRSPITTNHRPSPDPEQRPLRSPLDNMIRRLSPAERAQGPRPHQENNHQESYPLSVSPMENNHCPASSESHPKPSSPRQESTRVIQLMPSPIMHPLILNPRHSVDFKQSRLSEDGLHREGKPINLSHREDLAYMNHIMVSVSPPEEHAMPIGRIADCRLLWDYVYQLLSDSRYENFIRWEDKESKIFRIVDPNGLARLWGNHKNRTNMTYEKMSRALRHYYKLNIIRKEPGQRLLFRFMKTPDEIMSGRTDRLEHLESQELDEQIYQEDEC

For the sequence AACTTG, the binding signal with ERF was 1.18 fold enrichment (6-mer frequency, TF over GST control); with ETV3L, 1.17 fold enrichment (6-mer frequency, TF over GST control); with ETS2, 1.18 fold enrichment (6-mer frequency, TF over GST control); in the experiment with SPDEF, 1.14 fold enrichment (6-mer frequency, TF over GST control); with ETV7, 1.08 fold enrichment (6-mer frequency, TF over GST control); with ELF5 it was 1.06 fold enrichment (6-mer frequency, TF over GST control). Further, the binding signal was 1.28 fold enrichment (6-mer frequency, TF over GST control) in the experiment with ETV3 and 1.09 fold enrichment (6-mer frequency, TF over GST control) in the experiment with ETV6.

With CCACTG, the binding signal with ERF is 1.22 fold enrichment (6-mer frequency, TF over GST control); with ETV3L it was 1.15 fold enrichment (6-mer frequency, TF over GST control); in the experiment with ETS2, 1.16 fold enrichment (6-mer frequency, TF over GST control); with SPDEF, 1.14 fold enrichment (6-mer frequency, TF over GST control); with ETV7, 1.1 fold enrichment (6-mer frequency, TF over GST control); with ELF5, 1.09 fold enrichment (6-mer frequency, TF over GST control). Besides, the binding signal was 1.15 fold enrichment (6-mer frequency, TF over GST control) with ETV3 and 1.22 fold enrichment (6-mer frequency, TF over GST control) in the experiment with ETV6.

TAAGCT: the binding signal in the experiment with ERF was 1.39 fold enrichment (6-mer frequency, TF over GST control); in the experiment with ETV3L, 1.25 fold enrichment (6-mer frequency, TF over GST control); with ETS2, 1.13 fold enrichment (6-mer frequency, TF over GST control); with SPDEF, 1.11 fold enrichment (6-mer frequency, TF over GST control); in the experiment with ETV7, 1.3 fold enrichment (6-mer frequency, TF over GST control); in the experiment with ELF5, 1.04 fold enrichment (6-mer frequency, TF over GST control). In addition, the binding signal is 1.2 fold enrichment (6-mer frequency, TF over GST control) in the experiment with ETV3 and 1.15 fold enrichment (6-mer frequency, TF over GST control) with ETV6.

For the sequence TGAACC, the binding signal with ERF is 1.08 fold enrichment (6-mer frequency, TF over GST control); in the experiment with ETV3L it was 1.2 fold enrichment (6-mer frequency, TF over GST control); with ETS2, 1.24 fold enrichment (6-mer frequency, TF over GST control); with SPDEF, 1.16 fold enrichment (6-mer frequency, TF over GST control); with ETV7 it was 1.06 fold enrichment (6-mer frequency, TF over GST control); with ELF5 it was 1.09 fold enrichment (6-mer frequency, TF over GST control). The binding signal is 1.12 fold enrichment (6-mer frequency, TF over GST control) in the experiment with ETV3 and 1.11 fold enrichment (6-mer frequency, TF over GST control) with ETV6.

In the case of CCTACC, the binding signal with ERF was 1.37 fold enrichment (6-mer frequency, TF over GST control); with ETV3L, 1.37 fold enrichment (6-mer frequency, TF over GST control); with ETS2, 1.36 fold enrichment (6-mer frequency, TF over GST control); in the experiment with SPDEF it was 1.35 fold enrichment (6-mer frequency, TF over GST control); with ETV7 it was 1.21 fold enrichment (6-mer frequency, TF over GST control); with ELF5, 1.44 fold enrichment (6-mer frequency, TF over GST control). The binding signal is 1.35 fold enrichment (6-mer frequency, TF over GST control) with ETV3 and 1.32 fold enrichment (6-mer frequency, TF over GST control) with ETV6.

Take TTCTGT: the binding signal with ERF was 1.39 fold enrichment (6-mer frequency, TF over GST control); with ETV3L, 1.42 fold enrichment (6-mer frequency, TF over GST control); in the experiment with ETS2 it was 1.29 fold enrichment (6-mer frequency, TF over GST control); with SPDEF it was 1.15 fold enrichment (6-mer frequency, TF over GST control); with ETV7 it was 1.26 fold enrichment (6-mer frequency, TF over GST control); in the experiment with ELF5 it was 1.29 fold enrichment (6-mer frequency, TF over GST control). Further, the binding signal in the experiment with ETV3 is 1.19 fold enrichment (6-mer frequency, TF over GST control); with ETV6, 1.38 fold enrichment (6-mer frequency, TF over GST control).

Regarding AATTTT, the binding signal is 1.36 fold enrichment (6-mer frequency, TF over GST control) with ERF; 1.3 fold enrichment (6-mer frequency, TF over GST control) with ETV3L; 1.23 fold enrichment (6-mer frequency, TF over GST control) in the experiment with ETS2; 1.22 fold enrichment (6-mer frequency, TF over GST control) with SPDEF; 1.14 fold enrichment (6-mer frequency, TF over GST control) in the experiment with ETV7; 1.23 fold enrichment (6-mer frequency, TF over GST control) with ELF5. Also, the binding signal is 1.2 fold enrichment (6-mer frequency, TF over GST control) in the experiment with ETV3 and 1.13 fold enrichment (6-mer frequency, TF over GST control) in the experiment with ETV6.

Consider TCCACC, for which the binding signal is 1.25 fold enrichment (6-mer frequency, TF over GST control) with ERF; 1.22 fold enrichment (6-mer frequency, TF over GST control) with ETV3L; 1.21 fold enrichment (6-mer frequency, TF over GST control) in the experiment with ETS2; 1.1 fold enrichment (6-mer frequency, TF over GST control) with SPDEF; 1.12 fold enrichment (6-mer frequency, TF over GST control) with ETV7; 1.19 fold enrichment (6-mer frequency, TF over GST control) in the experiment with ELF5. In addition, the binding signal with ETV3 was 1.29 fold enrichment (6-mer frequency, TF over GST control); with ETV6 it was 1.26 fold enrichment (6-mer frequency, TF over GST control).
